Counter-ions that a name gives are not always drawn.
How the values were obtained:
Assay in all cases: bioluminescence (viable cell) signal fold change after vs before treatment, normalised to DMSO (ratio); higher = more tumour cell growth / less inhibition
Settings in all cases: 10 µM; treatment time 6 days
[1] = test system: LEGO organoid PT (PTEN-/-; TP53-/-)
Protocol: (§1)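 Luc2-labelled iPSC-derived glioblastoma-like organoids (LEGOs, genotypes PT = PTEN-/-;TP53-/-, PTCC = plus CDKN2A/B-/-, PTN = plus NF1-/-) were treated with 10 uM drug for 6 days (applied every other day) at 37 C. Bioluminescence imaging was done before treatment and 2 days after the last dose. BLI signals were normalised to the DMSO control on the same day and then to the pre-treatment signal (N=3).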

[2] = test system: LEGO organoid PTCC (PTEN-/-; TP53-/-; CDKN2A-/-; CDKN2B-/-)
Protocol: as §1

[3] = test system: LEGO organoid PTN (PTEN-/-; TP53-/-; NF1-/-)
Protocol: as §1

| Structure (SMILES) | bioluminescence [1] | bioluminescence [2] | bioluminescence [3] |
| --- | --- | --- | --- |
| CS(=O)(=O)OCCCCOS(C)(=O)=O [Busulfan] | 2.15 | 1.3 | 2.3 |
| Nc1ncn([C@H]2C[C@H](O)[C@@H](CO)O2)c(=O)n1 [Decitabine] | 1.2 | 1.67 | 1.09 |
| N#Cc1ccc2[nH]cc(CCCCN3CCN(c4ccc5oc(C(N)=O)cc5c4)CC3)c2c1 [Vilazodone] | 0.812 | 1.83 | 0.898 |
| C[C@@H](c1ncncc1F)[C@](O)(Cn1cncn1)c1ccc(F)cc1F [Voriconazole] | 0.515 | 0.587 | 1.46 |
| Cc1nc2c([nH]1)CCN(C(=O)c1ccc(NC(=O)c3ccccc3-c3ccccc3)cc1)c1ccccc1-2.Cl [Conivaptan hydrochloride] | 0.674 | 3.25 | 0.375 |
| COCCCC/C(=N\OCCN)c1ccc(C(F)(F)F)cc1.O=C(O)/C=C\C(=O)O [Fluvoxamine maleate] | 1.22 | 0.792 | 1.47 |
| COc1ccccc1OCC(O)COC(N)=O (centres undefined) [Methocarbamol] | 0.829 | 1.84 | 2.82 |
| Cc1cccc(C)c1OCC(=O)N[C@@H](Cc1ccccc1)[C@@H](O)C[C@H](Cc1ccccc1)NC(=O)[C@H](C(C)C)N1CCCNC1=O [Lopinavir] | 1.02 | 0.969 | 0.66 |
| C[C@]12CCC3=C4CCC(=O)C=C4CC[C@H]3[C@@H]1CC[C@@]2(O)CC#N [Dienogest] | 0.653 | 3.61 | 0.658 |
| Cl.O=C1CC2(CCCC2)CC(=O)N1CCCCN1CCN(c2ncccn2)CC1 [Buspirone hydrochloride] | 1.22 | 1.47 | 0.759 |
| CCCN(CCc1cccs1)[C@H]1CCc2c(O)cccc2C1 [Rotigotine] | 0.925 | 2.02 | 1.77 |
| C[C@H]1COc2c(N3CCN(C)CC3)c(F)cc3c(=O)c(C(=O)O)cn1c23 [Levofloxacin] | 0.997 | 0.587 | 0.861 |
| COC(=O)/C=C/C(=O)OC [Dimethyl fumarate] | 0.759 | 0.94 | 1.44 |
| CCc1cc2c(cc1N1CCC(N3CCOCC3)CC1)C(C)(C)c1[nH]c3cc(C#N)ccc3c1C2=O.Cl [Alectinib hydrochloride] | 0.656 | 0.838 | 1.36 |
| O=C([O-])Cc1ccccc1Nc1c(Cl)cccc1Cl.[Na+] [Diclofenac sodium] | 0.777 | 1.05 | 1.75 |
| CN(C/C=C/c1ccccc1)Cc1cccc2ccccc12.Cl [Naftifine hydrochloride] | 0.607 | 1.3 | 0.535 |
| CNS(=O)(=O)Cc1ccc2[nH]cc(CCN(C)C)c2c1.O=C(O)CCC(=O)O [Sumatriptan succinate] | 1.23 | 0.433 | 1.05 |
| CN(CCOc1ccc(CC2SC(=O)NC2=O)cc1)c1ccccn1 (centres undefined) [Rosiglitazone] | 0.664 | 1.87 | 1.22 |
| C[C@@H](Oc1cc(-c2cnn(C3CCNCC3)c2)cnc1N)c1c(Cl)ccc(F)c1Cl [Crizotinib] | 0.492 | 0.43 | 0.303 |
| C#Cc1cccc(Nc2ncnc3cc(OCCOC)c(OCCOC)cc23)c1 [Erlotinib] | 0.504 | 4.27 | 1.82 |
| Cc1ccc(Nc2nccc(N(C)c3ccc4c(C)n(C)nc4c3)n2)cc1S(N)(=O)=O [Pazopanib] | 0.948 | 0.395 | 0.583 |
| COc1cc2ncnc(Nc3ccc(F)c(Cl)c3)c2cc1NC(=O)/C=C/CN1CCCCC1 [Dacomitinib] | 0.37 | 0.0502 | 0 |
| CNCCC(Oc1ccc(C(F)(F)F)cc1)c1ccccc1.Cl (centres undefined) [Fluoxetine hydrochloride] | 0.929 | 1.74 | 0.924 |
| COc1cc2c(cc1OC)C(=O)C(CC1CCN(Cc3ccccc3)CC1)C2.Cl (centres undefined) [Donepezil HCl] | 0.543 | 0.812 | 0.746 |
| Nc1nc(NC2CC2)c2ncn([C@H]3C=C[C@@H](CO)C3)c2n1.Nc1nc(NC2CC2)c2ncn([C@H]3C=C[C@@H](CO)C3)c2n1.O=S(=O)(O)O [Abacavir sulfate] | 0.703 | 1.28 | 1.95 |
| CO/N=C(\C(=O)N[C@@H]1C(=O)N2C(C(=O)[O-])=C(C[N+]3(C)CCCC3)CS[C@H]12)c1csc(N)n1.Cl.Cl.O [Cefepime Dihydrochloride Monohydrate] | 1.05 | 0.833 | 1.59 |
| CCOC(=O)C1=C(C)NC(C)=C(C(=O)OC)C1c1cccc(Cl)c1Cl (centres undefined) [Felodipine] | 1.06 | 1.16 | 1.04 |

| Structure (SMILES) | bioluminescence [1] | bioluminescence [2] | bioluminescence [3] |
| --- | --- | --- | --- |
| CCN(CC)CC(=O)Nc1c(C)cccc1C.Cl [Lidocaine hydrochloride] | 1.49 | 1.11 | 1.08 |
| C[N+](C)(C)CCO.[Cl-] [Choline chloride] | 1.48 | 0.614 | 2.09 |
| CCc1cccc2c3c([nH]c12)C(CC)(CC(=O)O)OCC3 (centres undefined) [Etodolac] | 1 | 0.917 | 1.19 |
| COc1cc(C(C)=O)ccc1OCCCN1CCC(c2noc3cc(F)ccc23)CC1 [Iloperidone] | 1.45 | 1.06 | 2.12 |
| O=C1CCC(N2C(=O)c3ccccc3C2=O)C(=O)N1 (centres undefined) [Thalidomide] | 3.97 | 0.79 | 1.38 |
| CCN(CC)CCNC(=O)c1cc(Cl)c(N)cc1OC [5-Chloro-2-methoxyprocainamide] | 1.1 | 0.329 | 1.62 |
| CCC(=O)NCC[C@@H]1CCc2ccc3c(c21)CCO3 [Ramelteon] | 0.961 | 1.56 | 2.06 |
| CC(=O)Nc1nnc(S(N)(=O)=O)s1 [Acetazolamide] | 1.6 | 1.7 | 2.04 |
| CN[C@H](CC(C)C)C(=O)N[C@H]1C(=O)N[C@@H](CC(N)=O)C(=O)N[C@H]2C(=O)N[C@H]3C(=O)N[C@H](C(=O)N[C@H](C(=O)O)c4cc(O)cc(O)c4-c4cc3ccc4O)[C@H](O)c3ccc(c(Cl)c3)Oc3cc2cc(c3O[C@@H]2O[C@H](CO)[C@@H](O)[C@H](O)[C@H]2O[C@H]2C[C@](C)(N)[C@H](O)[C@H](C)O2)Oc2ccc(cc2Cl)[C@H]1O [Vancomycin] | 1.48 | 0.957 | 0.868 |
| CN1C(=O)OC(C)(C)C1=O [Trimethadione] | 0.57 | 1.38 | 0.909 |
| CO[C@H]1C[C@@H]2CC[C@@H](C)[C@@](O)(O2)C(=O)C(=O)N2CCCC[C@H]2C(=O)O[C@H]([C@H](C)C[C@@H]2CC[C@@H](OC(=O)C(C)(CO)CO)[C@H](OC)C2)CC(=O)[C@H](C)/C=C(\C)[C@@H](O)[C@@H](OC)C(=O)[C@H](C)C[C@H](C)/C=C/C=C/C=C/1C [Temsirolimus] | 1.26 | 0.978 | 0.856 |
| S=c1nc[nH]c2nc[nH]c12 [Mercaptopurine] | 4.23 | 1.6 | 0.946 |
| CCCCN1CCCCC1C(=O)Nc1c(C)cccc1C.Cl (centres undefined) [Bupivacaine hydrochloride] | 1.37 | 1.22 | 0.809 |
| O=c1[nH]cnc2c1ncn2[C@H]1CC[C@@H](CO)O1 [Didanosine] | 0.958 | 4.18 | 0.81 |
| CC(C(=O)O)c1cccc(C(=O)c2ccccc2)c1 (centres undefined) [Ketoprofen] | 0.893 | 1.2 | 1.02 |
| C[C@@H]1O[C@@H]1P(=O)(O)O.NC(CO)(CO)CO [Fosfomycin Tromethamine] | 0.757 | 1.69 | 0.813 |
| CC1COc2c(N3CCN(C)CC3)c(F)cc3c(=O)c(C(=O)O)cn1c23 (centres undefined) [Ofloxacin] | 1.08 | 2.88 | 1.19 |
| Cc1cn([C@H]2C[C@H](N=[N+]=[N-])[C@@H](CO)O2)c(=O)[nH]c1=O [Zidovudine] | 5.37 | 1.35 | 3.76 |
| Nc1ccn([C@@H]2O[C@H](CO)[C@@H](O)[C@@H]2O)c(=O)n1 [Cytarabine] | 1.82 | 1.15 | 0.51 |
| Cc1nc2n(c(=O)c1CCN1CCC(c3noc4cc(F)ccc34)CC1)CCCC2 [Risperidal] | 1.57 | 1.93 | 1.31 |
| CCOC(=O)c1ccc(C#Cc2ccc3c(c2)C(C)(C)CCS3)nc1 [Tazarotene] | 1.52 | 1.42 | 1.11 |
| Cl.OC(CCN1CCCCC1)(c1ccccc1)C1CCCCC1 (racemic) [DL-trihexyphenidyl hydrochloride] | 1.67 | 0.966 | 0.496 |
| C=C/C=C/C[C@@H](C)[C@@H](O)[C@H]1C(=O)N[C@@H](CC)C(=O)N(C)CC(=O)N(C)[C@@H](CC(C)C)C(=O)N[C@@H](C(C)C)C(=O)N(C)[C@@H](CC(C)C)C(=O)N[C@@H](C)C(=O)N[C@H](C)C(=O)N(C)[C@@H](CC(C)C)C(=O)N(C)[C@@H](CC(C)C)C(=O)N(C)[C@@H](C(C)C)C(=O)N1C [Voclosporin] | 0.414 | 0.723 | 0.446 |
| COc1ccccc1Oc1c(NS(=O)(=O)c2ccc(C(C)(C)C)cc2)nc(-c2ncccn2)nc1OCCO [Bosentan] | 0.81 | 1.68 | 1.28 |
| NCC[C@H](O)C(=O)N[C@@H]1C[C@H](N)[C@@H](O[C@H]2O[C@H](CN)[C@@H](O)[C@H](O)[C@H]2O)[C@H](O)[C@H]1O[C@H]1O[C@H](CO)[C@@H](O)[C@H](N)[C@H]1O.O=S(=O)(O)O.O=S(=O)(O)O [Amikacin disulfate] | 1.24 | 1.21 | 0.614 |
| CO[C@H]1C(=O)[C@]2(C)[C@@H](OC)C[C@H]3OC[C@@]3(OC(C)=O)[C@H]2[C@H](OC(=O)c2ccccc2)[C@]2(O)C[C@H](OC(=O)[C@H](O)[C@@H](NC(=O)OC(C)(C)C)c3ccccc3)C(C)=C1C2(C)C [Cabazitaxel] | 1.15 | 7.3 | 0.429 |

Reference: the supplement of paper PMC10811239
